PI4K2A block = qHTS for small molecular inhibitors of PI4K2A; activity change, negative = inhibition, % at 76.9 µM; 420,000 compounds, 0.13% hits; purified PI4K2A, ADP-Glo luminescence, 1 h; hits give low values; Phosphatidylinositol 4-kinase type 2-alpha (Homo sapiens), Q9BTU6; in the data active = activity change below about -50%; inconclusive = mostly about -30% to -49%;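 note: -100% = wells without enzyme as full effect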
Target sequence (Q9BTU6 whole entry, looked up): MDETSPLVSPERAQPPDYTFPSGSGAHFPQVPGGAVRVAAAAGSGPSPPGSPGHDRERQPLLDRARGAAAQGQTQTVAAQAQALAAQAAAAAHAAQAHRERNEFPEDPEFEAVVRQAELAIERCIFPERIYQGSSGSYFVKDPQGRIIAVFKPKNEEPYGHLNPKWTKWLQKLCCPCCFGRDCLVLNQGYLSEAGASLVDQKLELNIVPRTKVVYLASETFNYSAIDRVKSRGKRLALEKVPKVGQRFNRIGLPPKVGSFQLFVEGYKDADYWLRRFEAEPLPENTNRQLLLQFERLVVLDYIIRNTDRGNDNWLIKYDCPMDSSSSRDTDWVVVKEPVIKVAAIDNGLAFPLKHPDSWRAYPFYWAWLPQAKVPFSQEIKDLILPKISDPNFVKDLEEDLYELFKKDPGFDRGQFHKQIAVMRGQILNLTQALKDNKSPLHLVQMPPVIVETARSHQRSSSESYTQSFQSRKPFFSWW
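ADP-Glo luminescence measured ADP generated by PI4K2A enzyme (4 ug/mL before mixing) with 1.2 mM PI substrate (pre-mix) and 300 microM ATP (pre-mix). Tris pH7.5 buffer with MgCl2, Triton X-100; 1 h reaction at ambient temperature.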
KB-3-1 cytotox = qHTS assay for MDR1-selective chemotherapeutics: Primary screen using the parental adenocarcinoma cell KB-3-1; KB-3-1 viability, CellTiter-Glo ATP luminescence, 72 h; 400,000 compounds, 1.4% hits; Potency, µM (highest dose often 46.1 µM), most hits filed as cytotoxic; note: potency is the fitted concentration of half-maximal effect; nearly all actives have a fitted effect of over 60% in size
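Multi-concentration cytotoxicity screen in KB-3-1 cells grown in DMEM lacking phenol red with 10% FBS. After 72 h at 37 °C with compound, ATP-dependent luminescence was recorded.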
A549 tox = Nrf2 qHTS screen for inhibitors: counterscreen for cytotoxicity; A549 ARE-Fluc cells, CellTiter-Fluor viability, 18-24 h; AID 504648, 2011; Potency, µM (titrated, usually from 46 µM), without a hit: at the highest dose activity change, negative = cytotoxicity, most hits filed as inhibitors; 390,000 compounds, 0.16% hits; note: potency is the fitted concentration of half-maximal effect
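A549 ARE-Fluc cells in 5% FBS OPTI-MEM, 5000 cells/well, rested 2 h then exposed to compounds in concentration-response for 18-24 h at 37 °C. Viability by CellTiter-Fluor fluorescence (Ex 405/Em 525) after 30 min; luciferase luminescence (BugLite, 15 min, RT) read afterwards.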
KB-V1 cytotox = qHTS assay for MDR1-selective chemotherapeutics: Primary screen using the drug-selected MDR subline cells KB-V1; Potency, µM (highest dose often 46.1 µM), most hits filed as cytotoxic; AID 1347076, 2019; 400,000 compounds, 3.4% hits; KB-V1 MDR cells viability, CellTiter-Glo, 72 h; note: potency is the fitted concentration of half-maximal effect; nearly all actives have a fitted effect of over 60% in size
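Drug-selected KB-V1 cells, grown in DMEM lacking phenol red with 10% FBS, receive compound titrations; after three days at 37 degrees C, surviving cell ATP is quantified by CellTiter-Glo luminescence and responses normalized and curve-fitted.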
Nrf2 inh = Nrf2 qHTS screen for inhibitors | A549 ARE-Fluc reporter, luciferase luminescence, 18-24 h | Potency, µM (series often up to 46 µM), without a hit: at the top dose activity change, negative = inhibition, actives largely listed as inhibitors | 360,000 compounds, 2.1% hits; note: potency is the fitted concentration of half-maximal effect; nearly all actives have a fitted effect of over 60% in size
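Nrf2 function is reported as luminescence of an ARE-controlled luciferase in A549 cells. Compounds were tested at several concentrations, and a CellTiter-Fluor read on the same wells flagged cytotoxicity.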
Giardia killer = Small Molecules that selectively kill Giardia lamblia: qHTS | Giardia lamblia trophozoite viability | 340,000 compounds, 0.15% hits | AID 540267, 2011 | activity change, % at 7.66 µM, hits read low; in the data active = activity change below about -80%; inconclusive = between about -30% and that limit;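 note: parasites exposed to compound for two days anaerobically before the ATP read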
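Anaerobic 48 hrs incubation at 37 deg C of 100 trophozoites/well with test compounds; ATPLite 1-Step luminescence, 15-30 min RT, reports cellular ATP as viability.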
Starred values were filed as active, the others as inactive; i = inactive; ? = inconclusive; · = no result given. This is a sample that favours compounds with a hit; in the whole collection about 5.7% have one here. Unless noted, calls come from the whole dose curve; as a rule, active = well fitted curve in the direction sought with a large enough effect; inconclusive = small, poorly fitted or top-dose-only effect, or another doubt; inactive = no such curve, though single readings can be large; an effect the other way counts as inactive or inconclusive. Unless noted, % is set by controls: 0 for no effect and ±100 for the full control effect.

SMILES | PI4K2A block | KB-3-1 cytotox | A549 tox | KB-V1 cytotox | Nrf2 inh | Giardia killer
COc1ccc(CCN(C(=O)c2snc(C(N)=O)c2N)C(C(=O)NCC2CCCO2)c2ccc(F)cc2)cc1OC (stereo not drawn) | -2 | i | -4% | i | -3% | 14
COc1ccc(-c2c(C)oc3ccc(C)cc23)cc1 | -3 | i | -13% | i | -5% | -8
O=C(NCc1ccco1)OC1CCC12CCC(c1ccccc1)CC2 (stereo not drawn) | -2 | · | · | · | · | ·
O=C1[C@H](Cc2ccccc2)NCCCC[C@H](c2ccc(Cl)cc2)N1Cc1ccccc1 | -4 | ? | ? | ? | ? | -6
C#CCNC(=O)C[C@@H]1C(=O)N2CCCC3=C2[C@@]1(C(=O)OC)CCCC3 | -4 | · | · | · | · | ·
COCCOC(=O)c1[nH]c2c(c1C)C(=O)CC(c1cc(OC)ccc1OC)C2 (stereo not drawn) | -1 | 8.2µM* | -6% | ? | 7% | -12
COc1ccc(NC(=O)c2sccc2SCc2cccc(C(F)(F)F)c2)cc1 | 0 | i | -14% | 16µM* | ? | -14
CCn1ncc(Br)c1C(=O)Nc1cc([N+](=O)[O-])ccc1C | -5 | ? | -1% | 16µM* | 3% | 3
CCCCC[C@@H](C)N1C[C@H](COCc2ccccc2)Oc2cc(N3CC[C@@H](N(C)C)C3)ccc2S1(=O)=O | 2 | ? | · | 16µM* | · | ·
CC(C(=O)NC(=O)NC1CCCCC1)N1CCN(c2ccc(O)cc2)CC1 (stereo not drawn) | -3 | i | -8% | 23µM* | -18% | 36
O=C(Nc1ccc2c(c1)OCO2)Nc1nnc(-c2ccncc2)s1 | · | i | · | i | · | ·
CCN(CC)S(=O)(=O)c1ccc(C)c(NC(=O)/C=C/c2cccs2)c1 | 1 | i | -16% | 8.2µM* | ? | -12
Cc1ccc(-c2csc3ncnc(Sc4nnc(CN5CCCCCC5=O)o4)c23)cc1 | 15 | 12µM* | ? | i | 15µM* | -11
N#C/C(=N\Nc1ccccc1Cl)C(=O)c1ccccc1 | 3 | 15µM* | ? | ? | ? | -4
O=C(NC1CCN(Cc2nnnn2CCc2ccccc2)CC1)c1ccccc1F | 0 | i | 18% | 16µM* | 2% | 0
C=CCOC(=O)C1=C(C)N=c2sc(=C3C(=O)N(CC(=O)O)c4ccccc43)c(=O)n2C1c1ccc(OC)cc1 (stereo not drawn) | -29 | · | · | · | · | ·
COc1ccccc1NS(=O)(=O)c1cc(NC(=O)c2ccncc2)ccc1N1CCCC1 | -1 | i | -16% | ? | 21µM* | 0
CN(C)CCNCCCNc1c2ccccc2nc2cccc([N+](=O)[O-])c12 | 21 | 0.016µM* | -28% | i | ? | -5
C[N+](C)(CCOc1ccccc1)Cc1cccs1 | 0 | · | · | · | · | ·
Cc1ccc(SCCNC(=O)CN(c2ccc3c(c2)OCO3)S(C)(=O)=O)cc1 | 7 | i | 4% | ? | · | -3
Cc1ccccc1OCc1nc2ccccc2c(=O)n1/N=C/c1c[nH]c2ccccc12 | 3 | i | ? | i | ? | 10
CCOC(=O)C1CCCN(C(=O)c2ccc3c(c2)sc2nc(-c4cccc(OC)c4)cn23)C1 (stereo not drawn) | -6 | · | -7% | · | 16µM* | ·
Cc1cc(NC(=O)COC(=O)c2ccc(S(=O)(=O)N3CCCC3)cc2)no1 | -6 | i | -7% | i | -10% | -3
Cc1[nH]c2ccccc2c1/C=C/c1c[nH]c2ccccc12 | · | i | · | i | · | ·
COc1ccc(C(=O)Nc2cc(Cl)c(Br)cc2C(=O)O)cc1 | -1 | · | · | · | · | ·
SMILES | PI4K2A block | KB-3-1 cytotox | A549 tox | KB-V1 cytotox | Nrf2 inh | Giardia killer
CCOC(=O)c1c(NC(=O)CC(C)C)sc(C(C)=O)c1C | -2 | i | -3% | i | 2% | -11
Cc1ccccc1Cn1c(CN2CCN(c3cc(Cl)ccc3C)CC2)nc2c1c(=O)[nH]c(=O)n2C | -11 | · | 2% | · | 3% | ·
CC(=O)N1N=C(c2ccc(NS(=O)(=O)c3ccccc3)cc2)CC1c1ccco1 (stereo not drawn) | -1 | ? | -10% | i | -2% | -4
CCOC(=O)c1cc(C(=O)NCc2ccc(Cl)cc2Cl)nn1C | -8 | ? | -17% | i | 21µM* | 12
COc1ccccc1NC(=O)Cn1nc(C(F)(F)F)c2c1CCCC2 | -4 | i | -8% | 21µM* | 1% | -5
Cc1cccc(N2CCN(C(=O)c3cc(S(=O)(=O)N4CCCC4)cn3C)CC2)c1C | -9 | i | -7% | i | 18µM* | 5
COC(=O)Nc1ccc(S(=O)(=O)N2CCCC(C(=O)N3CCCCC3)C2)cc1 (stereo not drawn) | 3 | i | -11% | ? | 16µM* | -25
O=C(CSc1nc2ccc(Cl)cc2[nH]1)NCc1ccco1 | -2 | i | -19% | ? | ? | -5
CN1CCN(C(=O)CCN2C(=O)/C(=C\c3ccc(Cl)cc3Cl)SC2=S)CC1 | 0 | i | 7.3µM* | i | ? | 87
CSc1cccc(NC(=O)/C=C/c2ccccc2)c1 | -2 | i | -10% | i | 14% | 2
CCOc1ccccc1NS(=O)(=O)c1ccc(OC)c(OC)c1 | 0 | i | -17% | 26µM* | -6% | -3
CCc1ccccc1NC(=O)Cn1ccn(-c2cc(C)cc(C)c2)c(=O)c1=O | 4 | · | 4% | · | 14% | ·
c1ccc(-c2nc(NCCCn3ccnc3)c3oc4ccccc4c3n2)cc1 | 1 | ? | ? | 5.8µM* | ? | 28
CCC1(O)CC2CN(CCc3c([nH]c4ccccc34)C(C(=O)OC)(c3cc4c(cc3OC)N(C=O)C3C(O)(C(=O)OC)C(OC(C)=O)C5(CC)C=CCN6CCC43C65)C2)C1 (stereo not drawn) | 1 | 0.046µM* | -15% | 16µM* | ? | 15
C=C(C)COc1ccc(-c2n[nH]c(C)c2-c2ccc(OC)c(OC)c2)c(O)c1 | 4 | 6.5µM* | -13% | 5.8µM* | ? | 14
CCCCn1c(SCc2nnc(-c3ccccc3)o2)nc2c1c(=O)n(C)c(=O)n2C | 7 | i | -14% | 2.6µM* | 10µM* | 11

High-throughput results from PubChem BioAssay.
